Measured values: PubChem BioAssay (NCI)
This is part of a sample that, as a whole, favours compounds with a hit. Of some 83,000 tested, about 20% had one in any assay.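 Step 1: grow cells in 96-well plates. Step 2: add test compound at a single concentration. Step 3: incubate 48 h. Step 4: record percent growth.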 Unmarked numbers belong to inactive results. Activity calls are given as the source filed them. How the source made its calls: active means growth percent below 10; inactive means the rest.

Legend:
Test in all cases: NCI-60 one-dose screen, 48 h (100 = growth as untreated, 0 = no growth, -100 = all killed)
Conditions in all cases: 10 µM unless noted
[1] = tested on: SK-MEL-2 melanoma
[2] = tested on: EKVX NSCLC
[3] = tested on: SN12C renal
[4] = tested on: UO-31 renal
[5] = tested on: TK-10 renal
[6] = tested on: ACHN renal
[7] = tested on: CAKI-1 renal
[8] = tested on: A498 renal
[9] = tested on: CCRF-CEM leukemia
[10] = tested on: MOLT-4 leukemia
[11] = tested on: SR leukemia
[12] = tested on: RPMI-8226 leukemia
[13] = tested on: OVCAR-8 ovarian
[14] = tested on: OVCAR-5 ovarian
[15] = tested on: OVCAR-4 ovarian
[16] = tested on: SK-OV-3 ovarian
[17] = tested on: IGROV1 ovarian
[18] = tested on: OVCAR-3 ovarian
[19] = tested on: HS 578T breast
[20] = tested on: NCI/ADR-RES ovarian

## CCOc1ccc(/C=N\N=C\c2ccc(OCC)cc2)cc1
[1]
  growth: 39.3%
[2]
  growth: 103%
[3]
  growth: 80.4%
[4]
  growth: 79%
[5]
  growth: 86.8%
[6]
  growth: 9.41% (active)
[7]
  growth: 46.3%
[8]
  growth: 108%
[9]
  growth: 118%
[10]
  growth: 81%
[11]
  growth: 64.3%
[12]
  growth: 107%
[13]
  growth: 74.5%
[14]
  growth: 76.9%
[15]
  growth: 94.1%
[16]
  growth: 101%
[17]
  growth: 78.5%
[18]
  growth: 114%
[19]
  growth: 106%
[20]
  growth: 78.1%

## COc1ccc(-c2cc(C(=O)N3N=C(c4ccc(N)cc4)CC3c3ccccc3)c3ccccc3n2)cc1 (stereo not given)
[1]
  growth: 39.8%
[2]
  growth: 70.8%
[3]
  growth: 51.7%
[4]
  growth: 45.5%
[5]
  growth: 58.4%
[6]
  growth: 37.6%
[7]
  growth: 24.5%
[8]
  growth: 29.1%
[9]
  growth: 25.6%
[10]
  growth: 35.2%
[11]
  growth: 22.6%
[12]
  growth: 23.5%
[13]
  growth: 47.5%
[14]
  growth: 64.7%
[15]
  growth: 65%
[16]
  growth: 34.9%
[17]
  growth: 49.5%
[18]
  growth: 10.7%
[19]
  growth: 36.8%
[20]
  growth: 34.4%

## CC(C)CCSc1nc(Nc2ccccc2)c(C#N)c(-c2ccccc2)n1
[1]
  growth: 81.4%
[2]
  growth: 14.7%
[3]
  growth: 27.1%
[4]
  growth: 12.9%
[5]
  growth: 24.7%
[6]
  growth: -21.2% (active)
[7]
  growth: 26.8%
[8]
  growth: -8.82% (active)
[9]
  growth: 54.9%
[10]
  growth: 80.7%
[11]
  growth: 27.2%
[12]
  growth: 73.9%
[13]
  growth: 42.7%
[14]
  growth: 64.9%
[15]
  growth: -7.19% (active)
[16]
  growth: 69.1%
[17]
  growth: 17.3%
[18]
  growth: 57.6%
[19]
  growth: 14.3%
[20]
  growth: 52.4%

## C/C(=N\Nc1nc(C)cs1)c1cc2ccccc2o1
[1]
  growth: 104%
[2]
  growth: 56.3%
[3]
  growth: 91.8%
[4]
  growth: 55.4%
[5]
  growth: 134%
[6]
  growth: 86.6%
[7]
  growth: 75.9%
[8]
  growth: 99.9%
[9]
  growth: 79.1%
[10]
  growth: 85.9%
[11]
  growth: 109%
[12]
  growth: 88.5%
[13]
  growth: 93.3%
[14]
  growth: 103%
[15]
  growth: 94.2%
[16]
  growth: 105%
[17]
  growth: 75.8%
[18]
  growth: 94.1%
[19]
  growth: 88.8%
[20]
  growth: 102%

## CCN1C(=O)N(CC)C2C1NN=C1SCC(=O)N12 (stereo not given)
[1]
  growth: 106%
[2]
  growth: 86.8%
[3]
  growth: 78.9%
[4]
  growth: 58.8%
[5]
  growth: 104%
[6]
  growth: 84.2%
[7]
  growth: 89.2%
[8]
  growth: 112%
[9]
  growth: 40%
[10]
  growth: 57.2%
[11]
  growth: 95.7%
[12]
  growth: 80.6%
[13]
  growth: 66.3%
[14]
  growth: 95.8%
[15]
  growth: 32.6%
[16]
  growth: 105%
[17]
  growth: 27.2%
[18]
  growth: 24.5%
[19]
  growth: 98.4%
[20]
  growth: 84.6%

## COc1ccc(C2CC(c3ccc(Nc4nc(Nc5ccc(F)cc5)nc(Nc5ccc(F)cc5)n4)cc3)=NN2C(C)=O)cc1 (stereo not given)
[1]
  growth: 72%
[2]
  growth: 94.8%
[3]
  growth: 116%
[4]
  growth: 97.7%
[5]
  growth: 104%
[6]
  growth: 84.5%
[7]
  growth: 90.6%
[8]
  growth: 85.3%
[9]
  growth: 23.5%
[10]
  growth: 34.6%
[11]
  growth: 16.4%
[12]
  growth: 7.18% (active)
[13]
  growth: 90.3%
[14]
  growth: 87.6%
[15]
  growth: 98.1%
[16]
  growth: 131%
[17]
  growth: 101%
[18]
  growth: 97.9%
[19]
  growth: 111%
[20]
  growth: 80.5%

## COc1cccc(Nc2ccnc3[nH]c4ccc([N+](=O)[O-])cc4c23)c1
[1]
  growth: 40.2%
[2]
  growth: 31.6%
[3]
  growth: 65.2%
[4]
  growth: 44.4%
[5]
  growth: 66.6%
[6]
  growth: 45.2%
[7]
  growth: 28.8%
[8]
  growth: 43.5%
[9]
  growth: 42%
[10]
  growth: 48.7%
[11]
  growth: 31.5%
[12]
  growth: 65.2%
[13]
  growth: 32.2%
[14]
  growth: 110%
[15]
  growth: 27.2%
[16]
  growth: 47.5%
[17]
  growth: 33.1%
[18]
  growth: 46.9%
[19]
  growth: 27.8%
[20]
  growth: 44.4%

## CCCCCCOC(=O)CC1=C(C)/C(=C/c2[nH]c(-c3ccc[nH]3)cc2OC)N=C1C
[1]
  growth: -49.5% (active)
[2]
  growth: -35% (active)
[3]
  growth: -63% (active)
[4]
  growth: -86.9% (active)
[5]
  growth: -24.9% (active)
[6]
  growth: -19.5% (active)
[7]
  growth: 0.637% (active)
[8]
  growth: -49.4% (active)
[9]
  growth: -22.5% (active)
[10]
  growth: -30.3% (active)
[11]
  growth: -44.5% (active)
[12]
  growth: -52.3% (active)
[13]
  growth: -55.1% (active)
[14]
  growth: -9.61% (active)
[15]
  growth: -29.2% (active)
[16]
  growth: -34.5% (active)
[17]
  growth: -8.74% (active)
[18]
  growth: -93.9% (active)
[19]
  growth: -27% (active)
[20]
  growth: -49.4% (active)

## CN1CCN(Cc2ccc(NC(=O)c3cncc(C#Cc4cncc5[nH]ncc45)c3)cc2C(F)(F)F)CC1
[1]
  growth: -52.4% (active)
[2]
  growth: 26.3%
[3]
  growth: 8.48% (active)
[4]
  growth: -25% (active)
[5]
  growth: 12.5%
[6]
  growth: -0.725% (active)
[7]
  growth: -52% (active)
[8]
  growth: -49.5% (active)
[9]
  growth: 7.31% (active)
[10]
  growth: 3.77% (active)
[11]
  growth: -4.67% (active)
[12]
  growth: 1.42% (active)
[13]
  growth: 18.2%
[14]
  growth: 4.44% (active)
[15]
  growth: 10.2%
[16]
  growth: 8.47% (active)
[17]
  growth: -43.8% (active)
[18]
  growth: 15.8%
[19]
  growth: -35.5% (active)
[20]
  growth: 57.4%

## COC(=O)c1c2c(n3ccc(C)cc13)C(=O)c1ccccc1C2=O
[1]
  growth: 71.6%
[2]
  growth: 76.3%
[3]
  growth: 75.9%
[4]
  growth: 41%
[5]
  growth: 85.8%
[6]
  growth: 56.3%
[7]
  growth: 59.2%
[8]
  growth: 78.3%
[9]
  growth: 46.8%
[10]
  growth: 51.4%
[11]
  growth: 45.9%
[12]
  growth: 61.1%
[13]
  growth: 60.2%
[14]
  growth: 116%
[15]
  growth: 81.7%
[16]
  growth: 103%
[17]
  growth: 64.5%
[18]
  growth: 67.6%
[19]
  growth: 77.7%
[20]
  growth: 72.8%

## O=C1CCC(C(=O)NN(c2ccccc2)c2ccccc2)N1 (stereo not given)
[1]
  growth: 105%
[2]
  growth: 102%
[3]
  growth: 97.8%
[4]
  growth: 85.5%
[5]
  growth: 82.8%
[6]
  growth: 103%
[7]
  growth: 78%
[8]
  growth: 103%
[9]
  growth: 22%
[10]
  growth: 50%
[11]
  growth: 19.7%
[12]
  growth: 17.8%
[13]
  growth: 103%
[14]
  growth: 99.2%
[15]
  growth: 103%
[16]
  growth: 96.6%
[17]
  growth: 105%
[18]
  growth: 95.4%
[19]
  growth: 95.8%
[20]
  growth: 111%

## COC(=O)c1nc(-c2ccccc2)oc1S(=O)(=O)N1CCC(C(N)=O)CC1
[1]
  growth: 91.2%
[2]
  growth: 69.7%
[3]
  growth: 83.6%
[4]
  growth: 55.3%
[5]
  growth: 23.2%
[6]
  growth: 39.6%
[7]
  growth: 49.5%
[8]
  growth: 87.4%
[9]
  growth: -3.72% (active)
[10]
  growth: 1.95% (active)
[11]
  growth: -3.16% (active)
[12]
  growth: 41.3%
[13]
  growth: 83.7%
[14]
  growth: 76.7%
[15]
  growth: 61.2%
[16]
  growth: 101%
[17]
  growth: 51.4%
[18]
  growth: 16.2%
[19]
  growth: 86.7%
[20]
  growth: 111%

## N#C/C(=C\c1ccc(-c2ccc(Cl)cc2)o1)c1ccc(Cl)cc1
[1]
  growth: 96.5%
[2]
  growth: 49.5%
[3]
  growth: 30%
[4]
  growth: -11.6% (active)
[5]
  growth: 14.6%
[6]
  growth: -20.1% (active)
[7]
  growth: 38.4%
[8]
  growth: 82.5%
[9]
  growth: 66.6%
[10]
  growth: 85.6%
[11]
  growth: 59.6%
[12]
  growth: 44.8%
[13]
  growth: 58.4%
[14]
  growth: 68.1%
[15]
  growth: -14.1% (active)
[16]
  growth: 75.5%
[17]
  growth: 23.6%
[18]
  growth: 56.4%
[19]
  growth: 29.8%
[20]
  growth: 60%

## Cc1cc2nc3c4ccccc4n(CCN(C)C)c3nc2cc1C
[1]
  growth: 11%
[2]
  growth: 18.1%
[3]
  growth: 16.9%
[4]
  growth: -12% (active)
[5]
  growth: 26.7%
[6]
  growth: -26.5% (active)
[7]
  growth: -3.55% (active)
[8]
  growth: -15.2% (active)
[9]
  growth: 10.3%
[10]
  growth: 4.73% (active)
[11]
  growth: 4.17% (active)
[12]
  growth: -19.7% (active)
[13]
  growth: 6.84% (active)
[14]
  growth: 15.6%
[15]
  growth: -1.33% (active)
[16]
  growth: 13.3%
[17]
  growth: 5.07% (active)
[18]
  growth: 18%
[19]
  growth: 3.81% (active)
[20]
  growth: 6.55% (active)

## Cc1cccc(N2CCN(C(=S)c3ccc4c(c3)OCO4)CC2)c1
[1]
  growth: 9.2% (active)
[2]
  growth: 47.1%
[3]
  growth: 40%
[4]
  growth: 25.6%
[5]
  growth: 36.5%
[6]
  growth: 43.1%
[7]
  growth: 15.1%
[8]
  growth: 11.7%
[9]
  growth: 16.5%
[10]
  growth: 22%
[11]
  growth: 16.9%
[12]
  growth: 20%
[13]
  growth: 27.6%
[14]
  growth: 50.3%
[15]
  growth: 66.6%
[16]
  growth: 19.2%
[17]
  growth: 31.3%
[18]
  growth: -33.9% (active)
[19]
  growth: -27.7% (active)
[20]
  growth: -18.6% (active)

## NS(=O)(=O)c1ccc(N/C=C/C(=O)c2cc3ccccc3oc2=O)cc1
[1]
  growth: 109%
[2]
  growth: 84%
[3]
  growth: 96%
[4]
  growth: 62.4%
[5]
  growth: 125%
[6]
  growth: 99.7%
[7]
  growth: 80.1%
[8]
  growth: 111%
[9]
  growth: 108%
[10]
  growth: 103%
[11]
  growth: 78.1%
[12]
  growth: 98.4%
[13]
  growth: 104%
[14]
  growth: 106%
[15]
  growth: 87.5%
[16]
  growth: 83.4%
[17]
  growth: 91.5%
[18]
  growth: 101%
[19]
  growth: 92.4%
[20]
  growth: 97.8%
